# In PubChem BioAssay AID602313 (National Center for Advancing Translational Sciences (NCATS), 2012):
# Out of some 390,000 compounds screened, about 760 (0.19%) were called active. Inconclusive results (about 3%) are left out. The call rests on the fitted dose curve; in most records, active means well fitted inhibition curve with a large enough effect; inconclusive means small, poorly fitted or top-dose-only effect; inactive means flat fitted curve, though single readings scatter. The entries come from a sample that favours actives as a whole.
# Assay: qHTS for Inhibitors of Vif-A3F Interactions: qHTS; further: nearly all actives have a fitted effect of over 65% in size; on activity, negative = active: % of control where 0% means no effect
# Conditions: HeLa A3F-eYFP + Vif (tagged APOBEC3F with the HIV-1 protein that degrades it), YFP fluorescence increase; series mostly up to 46.1 µM; activity, negative = active: at the top concentration
# In short: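 Fluorescence increase (Ex 488/Em 500-530) after overnight compound treatment at 37 deg C flags inhibition of Vif-driven A3F-eYFP loss in stable HeLa A3F-eYFP/Vif cells seeded overnight beforehand.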
# Potency means the concentration at half of the fitted maximal effect.
Structure (SMILES),"activity, negative = active",Potency
COc1ccc(-c2cn3c(n2)sc2cc(C(=O)Nc4ccc(F)cc4)ccc23)cc1,0.115% (inactive),–
CCCN1CCN(CCCNC(=O)Cn2nc(CC)n3c(cc4occc43)c2=O)CC1,2.13% (inactive),–
Cc1cccc2cc3c(N)c(C(=O)N4CCCc5ccccc54)sc3nc12,–,11.2 µM (active)
CCOC(=O)c1c(S(=O)(=O)N2CCC(C(=O)NCc3ccccc3OC)CC2)c(C)n(C)c1C,0.785% (inactive),–
CCOC(=O)c1cc(-c2ccccc2)n(CCC(=O)Nc2ccccc2CC)c1C,1.54% (inactive),–
Cc1ccc(NC(=O)c2oc3ccc(S(=O)(=O)N4CCCCC4)cc3c2C)cc1Cl,0.769% (inactive),–
O=C(Nc1ccc(S(=O)(=O)N2CCC(c3nc4ccccc4s3)CC2)cc1)c1ccccc1F,-10.8% (inactive),–
COc1ccc(C2c3c(oc4ccccc4c3=O)C(=O)N2Cc2ccc3c(c2)OCO3)cc1 (stereo unspecified),-2.63% (inactive),–
COc1ccc(CNC(=O)c2cc3cccc(OC)c3oc2=O)cc1,0.834% (inactive),–
COc1ccccc1NC(=O)CSc1oc(-c2ccco2)nc1S(=O)(=O)c1ccc(Br)cc1,2.73% (inactive),–
C[C@@H](Nc1nc(-c2ccccc2)nc2c1oc1ccccc12)C(=O)O,-10.7% (inactive),–
O=C(NCc1ccco1)C1CCCN(S(=O)(=O)c2cccc3nonc23)C1 (stereo unspecified),1.03% (inactive),–
COc1ccc(C)cc1N(CC(=O)N1CCC(C)CC1)S(=O)(=O)c1ccc(C)cc1,-3.25% (inactive),–
CC(C)c1ccc(C2CC(=O)N3CN(C4CCCCC4)CSC3=C2C#N)cc1 (stereo unspecified),1.95% (inactive),–
Cc1ccc(NC(=O)CSc2nc3c([nH]c4ccccc43)c(=O)n2-c2ccccc2)c(C)c1,-29.3% (inactive),–
CC(C)c1ccc(NC(=O)Cn2nnc(C(=O)NCCc3ccccc3)c2N)cc1,-1.66% (inactive),–

Structure (SMILES),"activity, negative = active",Potency
O=C(N/C(=C/c1ccc(Cl)cc1)C(=O)N1CCCCC1)c1ccco1,2.2% (inactive),–
COC(=O)c1ccccc1NC(=O)Cn1c(=O)cc(C)c2c(C)nn(-c3cccc(Cl)c3C)c21,-10.3% (inactive),–
CCOc1ccc(N2CC(c3nc4ccccc4n3CCOc3ccc(OC)cc3)CC2=O)cc1 (stereo unspecified),2.96% (inactive),–
CC1=CC(C)(C)Nc2ccc(OC(=O)CN3C(=O)C4CCCCC4C3=O)cc21 (stereo unspecified),–,31.6 µM (active)
CCOC(=O)c1c(C)oc2nc(C)nc(N3CCN(c4ccc(OC)cc4)CC3)c12,0.623% (inactive),–
COC(=O)c1c(NC(=O)c2cc(=O)c3c(C)cc(C)cc3o2)sc2c1CCCC2,-0.264% (inactive),–
Cc1oc2ncn(CC(C)C)c(=O)c2c1C(=O)N1CCN(c2ccccc2F)CC1,-10.2% (inactive),–
CCCS(=O)(=O)c1ncc(Cl)c(C(=O)Nc2scc(-c3ccccc3)c2C(=O)OCC)n1,1.36% (inactive),–
Cc1ccc(-n2nc(CO)c(C(=O)NCCc3ccccc3)n2)cc1,-2.36% (inactive),–
O=C(NC(=S)N1CCc2ccccc21)c1ccco1,–,11.2 µM (active)
CCN1CCN(CCCNC(=O)c2cnn(-c3ccc(C)cc3C)c2C2CCN(C(=O)OC(C)(C)C)CC2)CC1,1.14% (inactive),–
CCCn1c(=N)c(C(=O)NCc2ccccc2)cc2c(=O)n3cccc(C)c3nc21,-5.4% (inactive),–
COc1ccccc1Nc1nc(N)nc(N)c1S(=O)(=O)c1ccccc1,6.16% (inactive),–
CCN(CCCNC(=O)CSc1cc(=O)n(C)c2cc(Cl)ccc12)c1cccc(C)c1,-6.36% (inactive),–
CCCCn1c(N)c(N(CCC(C)C)C(=O)c2ccc(COc3ccccc3)o2)c(=O)[nH]c1=O,-2.02% (inactive),–
